# High-throughput results from PubChem BioAssay.
# The list is not random: actives were taken first. Their share in the collection is about 2.2%.
# IDH1 R132H inh: blocks human mutant IDH1 R132H enzyme; IDH1-R132H enzyme, NADPH consumption, diaphorase/resazurin fluorescence; Potency, µM (series often up to 76.6 µM), for inactives: at the top dose activity change, negative = inhibition, most hits filed as inhibitors; AID 602179; actives 0.093% (n = 390,000); note: potency is the fitted concentration of half-maximal effect; % is set by controls: 0 for no effect and ±100 for the full control effect; nearly all actives have a fitted effect of over 65% in size
# Target sequence (O75874 whole entry R132H, stated change not applied): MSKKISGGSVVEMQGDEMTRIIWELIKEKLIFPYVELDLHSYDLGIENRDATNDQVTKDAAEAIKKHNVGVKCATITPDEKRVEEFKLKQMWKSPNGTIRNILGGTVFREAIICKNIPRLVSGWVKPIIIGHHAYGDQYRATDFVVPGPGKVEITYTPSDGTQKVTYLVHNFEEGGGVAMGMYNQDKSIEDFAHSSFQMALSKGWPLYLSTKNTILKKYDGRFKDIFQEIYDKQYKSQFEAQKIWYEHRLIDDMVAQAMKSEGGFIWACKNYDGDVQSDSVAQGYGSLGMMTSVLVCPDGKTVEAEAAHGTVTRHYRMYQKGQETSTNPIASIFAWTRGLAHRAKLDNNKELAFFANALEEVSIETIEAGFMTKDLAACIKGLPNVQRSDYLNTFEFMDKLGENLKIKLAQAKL
#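 IDH1-R132H (0.5 ug/mL) preincubated 30 min with compound, then NADPH (0.016 mM) and alpha-KG (2 mM) added; 80 min at RT, pH 7.5. Remaining NADPH coupled via diaphorase/resazurin to fluorescence (540/590 nm); concentration-response curves normalized to no-enzyme control.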
# HepG2 tox-1: kills HepG2 cells in TGF-b inhibitor counter-screen; HepG2 CAGA-GFP viability, ATP luminescence, 18 h; Potency, µM (doses to about 46.1 µM), inactives show top-dose activity change, negative = cytotoxicity, most hits filed as cytotoxic; actives 0.76% (n = 410,000); AID 588856; note: potency is the fitted concentration of half-maximal effect
#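 HepG2 CAGA-GFP cells (1000/well, DMEM with 1% FBS) received compound, then TGF-beta at 500 pg/mL final, and were incubated 18 hours at 37 degrees C. Viability was read by CellTiter-Glo luminescence. Media-only wells were set as complete cell-killing and DMSO as no toxicity.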
# ATXN2 expr inh: inhibitors of ATXN2 expression; HEK-293 ATXN2-luciferase reporter, luminescence, 24 h; Potency, µM (series often up to 57 µM), without a hit: top-dose activity change, negative = inhibition, actives largely listed as inhibitors; actives 0.72% (n = 360,000); AID 1745845; note: potency is the fitted concentration of half-maximal effect; % is set by controls: 0 for no effect and ±100 for the full control effect; nearly all actives have a fitted effect of over 55% in size
#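 qHTS (up to 57 uM final) was run with 24 h compound exposure of reporter cells at 37 °C. Each well was multiplexed: SteadyGlo luminescence measured ATXN2-luciferase expression after a fluorogenic Gly-Phe-AFC viability readout (25 uM final).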
# S2 tox: reduces viability in counter-screen for ATXN expression inhibitors. S2 cells (HEK-293 line with an ATXN2-luciferase reporter) viability, CellTiter-Fluor protease fluorescence, 24 h. Potency, µM (doses to about 56.7 µM), most hits filed as cytotoxic. actives 0.49% (n = 400,000). AID 651635; note: potency is the fitted concentration of half-maximal effect; nearly all actives have a fitted effect of over 40% in size
# TGFb inhibitor: TGF-b pathway inhibition; actives 1.2% (n = 410,000); HepG2 CAGA-GFP TGF-b/SMAD3 reporter, GFP fluorescence, 18 h; TGF-beta stimulated, 500 pg/mL final; Potency, µM (doses to about 46.1 µM), without a hit: top-dose activity, negative = inhibition, most hits filed as inhibitors; note: potency is the fitted concentration of half-maximal effect; % is set by controls: 0 for no effect and ±100 for the full control effect; nearly all actives have a fitted effect of over 65% in size
#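 Per well, imaged GFP fluorescence of HEPG2 CAGA-GFP cells gives the signal; cells get compound, then TGF-beta (500 pg/mL final), 18 h at 37 degrees C; %Activity versus -TGF-beta and +DMSO controls.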
# LDHA inh: LDHA (human) enzyme inhibition; P00338; purified LDHA, NADH/diaphorase-resazurin fluorescence; stronger effect = lower value; activity change, % (values are at about 110 or 230 µM); actives 0.15% (n = 480,000); in the data active = activity change below about -30%; inconclusive = mostly about -25% to -30%;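 note: plate controls were DMSO wells for no effect and wells without enzyme for full effect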
#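 Resorufin fluorescence (ex540/em590), read at 0 and 20 min after diaphorase/resazurin addition, reports the NADH left after a 5 min room-temperature reaction of 2 nM human LDH5 with 0.06 mM NADH and 0.2 mM pyruvate.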
# TGFb CAGA inh: confirmation of TGF-b signaling inhibitors in HepG2 reporter cells; shares compounds with TGFb inhibitor; HepG2 CAGA-GFP TGF-b reporter, GFP fluorescence, 18 h; cells stimulated with TGF-beta, 500 pg/mL; Potency, µM (doses to about 46.1 µM), without a hit: top-dose activity, negative = inhibition, hits mostly inhibitors; actives 63% (n = 1,600); AID 720534; note: potency is the fitted concentration of half-maximal effect; % is set by controls: 0 for no effect and ±100 for the full control effect; nearly all actives have a fitted effect of over 65% in size
# HepG2 tox-2: toxic to HepG2 cells in TGF-b counterscreen. shares compounds with TGFb inhibitor. HepG2 CAGA-GFP viability, ATP luminescence, 18 h; cells stimulated with TGF-beta, 500 pg/mL. actives 27% (n = 1,600). Potency, µM (titrated, usually from 46.1 µM), inactives show at the highest dose activity, negative = cytotoxicity, most hits filed as inhibitors. AID 720535; note: potency is the fitted concentration of half-maximal effect; % is set by controls: 0 for no effect and ±100 for the full control effect; nearly all actives have a fitted effect of over 70% in size
# TGFb CCL64 inh: blocks TGF-b signaling in CCL64 reporter cells | shares compounds with TGFb inhibitor | Potency, µM (top dose mostly 46.1 µM), inactives show at the top dose activity, negative = inhibition, usual class: inhibitors | AID 720536 | CCL64 CAGA-GFP reporter, TGF-b stimulated, GFP fluorescence, 18 h | actives 41% (n = 1,600); note: potency is the fitted concentration of half-maximal effect; nearly all actives have a fitted effect of over 65% in size
# TGFb COP inh: blocks TGF-b signaling in HepG2 COP reporter. HepG2 COP-GFP TGF-b reporter, GFP fluorescence, 18 h; cells stimulated by added recombinant TGF-beta. actives 3% (n = 1,600). AID 720537. Potency, µM (series often up to 46.1 µM), inactives show at the highest dose activity, negative = inhibition, usual class: inhibitors. shares compounds with TGFb inhibitor; note: potency is the fitted concentration of half-maximal effect; nearly all actives have a fitted effect of over 70% in size
# An asterisk follows results filed as active; i = inactive; ? = inconclusive; / = not tested or not shown. Unless noted, calls come from the whole dose curve; as a rule, active = well fitted curve in the direction sought with a large enough effect; inconclusive = small, poorly fitted or top-dose-only effect, or another doubt; inactive = no such curve, though single readings can be large; an effect the other way counts as inactive or inconclusive.
SMILES,IDH1 R132H inh,HepG2 tox-1,ATXN2 expr inh,S2 tox,TGFb inhibitor,LDHA inh,TGFb CAGA inh,HepG2 tox-2,TGFb CCL64 inh,TGFb COP inh
Cc1cc(C)cc(N(CC(=O)NC(C)(C)C)C(=O)CCC(=O)Nc2nccs2)c1,2%,0%,-11%,i,-1%,3,/,/,/,/
CCOC(=O)c1ccc(NC(=O)c2nc(SC(C)C)ncc2Cl)cc1,-3%,-24%,-24%,i,-19%,3,/,/,/,/
O=C(CCN1CCOCC1)c1ccc2c(c1)OCCO2,5%,-99%,-6%,i,10µM*,-1,21µM*,23µM*,?,?
COC(=O)[C@]1(Cc2ccccc2)N[C@H](CN(C)C(=O)Nc2ccc(C(F)(F)F)cc2)[C@@H]2C(=O)N(Cc3ccccc3)C(=O)[C@@H]21,11%,-29%,-25%,i,10µM*,1,21µM*,-27%,8.2µM*,-4%
S=C(c1cn(CCOc2ccccc2)c2ccccc12)N1CCCC1,2%,-20%,-18%,i,?,-4,/,/,/,/
O=C(Nc1cccc(-c2csc(Nc3ccc(Cl)cc3)n2)c1)c1cc([N+](=O)[O-])cc(C(F)(F)F)c1,-3%,-22%,-15%,/,20µM*,-3,8.2µM*,?,5.8µM*,45%
Cc1ccc(CC(=O)N2CCN(S(=O)(=O)c3ccccc3)CC2)cc1,/,/,/,/,/,-6,/,/,/,/
Cc1cccc(N2CCN(C(=O)C3CCCN(C(=O)c4cc5sccc5n4C)C3)CC2)c1C (configuration not stated),5%,-30%,?,i,?,3,/,/,/,/
Cn1cnc([N+](=O)[O-])c1Sc1nc(N)nc2c1ncn2C1OC(CO)C(O)C1O (configuration not stated),-5%,-46%,-33%,?,2µM*,-4,2.9µM*,0.92µM*,3%,65%
COc1cc(OC)cc(C(=O)N[C@H](C(=O)OCc2cc(=O)oc3cc(C)ccc23)C(C)C)c1,4%,-1%,-6%,?,?,1,?,-5%,-12%,12%
NC(=O)CC(NC(=O)c1ccccc1)c1ccc(N2CCC(Cc3ccccc3)CC2)c([N+](=O)[O-])c1 (configuration not stated),-8%,-35%,?,?,6.3µM*,-7,23µM*,?,?,67%
Oc1c(Cl)cc(CN2CCOCC2)c2cccnc12,0%,-49%,/,?,2.5µM*,9,?,?,?,6%
